# Assay results from PubChem BioAssay (NCATS).
# Inconclusive results are not listed. Where a call stands in place of a potency, no number is given. The source made the active and inactive calls. Calls come from the whole dose curve; as a rule, active = well fitted curve in the direction sought with a large enough effect; inconclusive = small, poorly fitted or top-dose-only effect, or another doubt; inactive = no such curve, though single readings can be large; an effect the other way counts as inactive or inconclusive.
# Tests used:
# [1] = biological target: Voltage-gated inwardly rectifying potassium channel KCNH2 (Homo sapiens) (UniProt Q12809); experiment: qHTS Assay for Small Molecule Inhibitors of the Human hERG Channel Activity (AID 588834);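 note: lower thallium flux fluorescence means stronger hERG block; nearly all actives have a fitted effect of over 50% in size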; note: potency is the fitted concentration of half-maximal effect
# Summary of the method: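 Concentration-response qHTS measuring drop in thallium-sensitive dye signal. U2OS cells carrying BacMam hERG; compound exposure ~10 min, then stimulation buffer and 2 min read at 1 sec intervals.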
# [2] = qHTS of Trypanosoma Brucei Inhibitors: LOPAC Validation (AID 624147); note: potency is the fitted concentration of half-maximal effect
# Summary of the method: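 In this concentration-response screen, enzyme-free wells defined baseline while DMSO plates tracked drift. Each reaction combined TbPYK, substrate, compound and 130 uM ADP for 45 min at room temperature. Kinase-Glo Plus luminescence gave the signal.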
# [3] = biological target: Glucagon-like peptide 1 receptor (Homo sapiens) (UniProt P43220); experiment: qHTS of GLP-1 Receptor Agonists: LOPAC Validation (AID 624148);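 note: higher luminescence signal means agonism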
# Summary of the method: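 HEK293 cells stably co-expressing a cAMP-responsive luciferase reporter and a hypersensitive GLP-1R were plated 12 h at 37 °C and exposed to compounds for 4-6 hr at 37 °C, 5% CO2. Luminescence was read 12 min after adding detection reagent.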
# [4] = qHTS of Nrf2 Activators: LOPAC Validation (AID 624149)
# Summary of the method: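 Luminescence read-out of ARE-luciferase activation: AREc32_Fluc cells treated with compounds for 24 hr at 37 deg C, then lysed with Steady-Glo for 30 min at room temperature before reading.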
# [5] = biological target: Glutaminase kidney isoform, mitochondrial (Homo sapiens) (UniProt O94925); experiment: qHTS for Inhibitors of Glutaminase (GLS): LOPAC Validation (AID 624146); note: nearly all actives have a fitted effect of over 60% in size; note: potency is the fitted concentration of half-maximal effect
# Summary of the method: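 hKGA in 45 mM KH2PO4 pH 8.2, 0.02% Tween-20 with pin-transferred compounds; 1 mM L-glutamine (stock) plus glutamate oxidase/HRP/Amplex Red coupling added. Fluorescence read initially and after 30 min at RT.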
# [6] = HTS Assay for Allosteric Antagonists of the Human D2 Dopamine Receptor: Hit Validation in HTRF (AID 624455); note: potency is the fitted concentration of half-maximal effect;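 note: stable D1 dopamine receptor cell line scored for blocking the D1 response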
# Summary of the method: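 First, antagonism was screened by calcium flux in a force-coupled, inducible Hek293 Trex D2 line challenged with EC80 dopamine. Hits then went into an HTRF assay in cells stably expressing D1, testing inhibition of the D1 response.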
# Chain of Glucagon-like peptide 1 receptor (Homo sapiens) (P43220 whole entry, looked up): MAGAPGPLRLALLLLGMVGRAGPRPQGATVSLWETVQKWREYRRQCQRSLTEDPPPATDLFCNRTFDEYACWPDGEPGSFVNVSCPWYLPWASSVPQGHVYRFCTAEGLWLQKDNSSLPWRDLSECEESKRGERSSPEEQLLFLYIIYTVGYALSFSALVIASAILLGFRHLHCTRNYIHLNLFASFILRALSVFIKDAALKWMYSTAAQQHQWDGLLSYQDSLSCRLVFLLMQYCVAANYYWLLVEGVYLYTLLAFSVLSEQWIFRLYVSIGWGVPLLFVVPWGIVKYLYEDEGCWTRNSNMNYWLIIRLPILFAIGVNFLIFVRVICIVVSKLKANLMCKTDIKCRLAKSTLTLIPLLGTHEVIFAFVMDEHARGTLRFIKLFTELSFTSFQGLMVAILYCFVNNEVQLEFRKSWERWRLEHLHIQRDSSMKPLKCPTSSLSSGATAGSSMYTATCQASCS
# Chain of Voltage-gated inwardly rectifying potassium channel KCNH2 (Homo sapiens) (Q12809 whole entry, looked up): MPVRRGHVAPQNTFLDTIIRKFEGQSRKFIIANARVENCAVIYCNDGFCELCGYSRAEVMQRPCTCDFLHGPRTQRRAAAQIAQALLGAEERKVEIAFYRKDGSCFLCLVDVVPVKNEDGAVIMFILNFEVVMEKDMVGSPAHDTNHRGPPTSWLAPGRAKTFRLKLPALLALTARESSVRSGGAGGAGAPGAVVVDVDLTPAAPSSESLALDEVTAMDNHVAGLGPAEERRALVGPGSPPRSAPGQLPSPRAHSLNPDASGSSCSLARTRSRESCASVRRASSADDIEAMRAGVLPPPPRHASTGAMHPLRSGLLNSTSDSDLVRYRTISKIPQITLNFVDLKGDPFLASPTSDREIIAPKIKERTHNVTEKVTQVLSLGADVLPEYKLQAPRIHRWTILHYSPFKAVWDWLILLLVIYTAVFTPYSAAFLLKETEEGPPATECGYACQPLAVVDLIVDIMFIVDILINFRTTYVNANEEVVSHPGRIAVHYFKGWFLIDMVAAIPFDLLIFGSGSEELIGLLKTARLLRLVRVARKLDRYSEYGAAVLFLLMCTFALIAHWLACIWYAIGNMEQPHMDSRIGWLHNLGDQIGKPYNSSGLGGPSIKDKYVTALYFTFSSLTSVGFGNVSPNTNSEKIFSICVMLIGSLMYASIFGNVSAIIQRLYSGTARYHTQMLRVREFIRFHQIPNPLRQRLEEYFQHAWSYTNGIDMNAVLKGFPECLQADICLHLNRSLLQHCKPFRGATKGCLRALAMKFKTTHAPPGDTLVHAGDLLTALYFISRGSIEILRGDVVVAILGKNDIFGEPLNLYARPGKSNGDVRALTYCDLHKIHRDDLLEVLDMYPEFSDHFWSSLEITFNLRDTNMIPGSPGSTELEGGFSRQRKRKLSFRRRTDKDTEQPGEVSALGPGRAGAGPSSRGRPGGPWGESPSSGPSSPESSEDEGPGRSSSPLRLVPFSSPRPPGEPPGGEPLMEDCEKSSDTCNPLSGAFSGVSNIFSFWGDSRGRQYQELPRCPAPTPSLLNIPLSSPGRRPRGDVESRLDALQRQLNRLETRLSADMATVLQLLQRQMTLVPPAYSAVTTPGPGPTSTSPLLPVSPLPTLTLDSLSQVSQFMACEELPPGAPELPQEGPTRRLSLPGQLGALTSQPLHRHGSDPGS
# Chain of Glutaminase kidney isoform, mitochondrial (Homo sapiens) (O94925 whole entry, looked up, canonical isoform): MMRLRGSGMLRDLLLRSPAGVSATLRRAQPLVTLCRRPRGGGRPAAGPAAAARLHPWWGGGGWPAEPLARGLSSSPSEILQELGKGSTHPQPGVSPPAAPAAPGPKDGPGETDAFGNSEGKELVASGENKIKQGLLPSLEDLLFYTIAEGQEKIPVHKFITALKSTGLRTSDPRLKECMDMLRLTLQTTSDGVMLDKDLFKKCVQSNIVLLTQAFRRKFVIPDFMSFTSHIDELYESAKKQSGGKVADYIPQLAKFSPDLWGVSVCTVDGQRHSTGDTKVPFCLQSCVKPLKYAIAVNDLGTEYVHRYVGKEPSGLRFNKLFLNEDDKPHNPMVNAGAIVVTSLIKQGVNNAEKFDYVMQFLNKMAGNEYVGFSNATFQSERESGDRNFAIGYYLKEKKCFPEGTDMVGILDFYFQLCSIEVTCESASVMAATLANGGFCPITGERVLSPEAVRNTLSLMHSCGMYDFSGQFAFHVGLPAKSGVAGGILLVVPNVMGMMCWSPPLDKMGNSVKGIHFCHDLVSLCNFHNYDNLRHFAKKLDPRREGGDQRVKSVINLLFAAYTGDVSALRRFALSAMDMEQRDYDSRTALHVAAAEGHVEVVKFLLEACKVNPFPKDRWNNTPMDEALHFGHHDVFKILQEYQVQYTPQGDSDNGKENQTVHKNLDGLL
SMILES,Potency [1],Potency [2],Potency [3],Potency [4],Potency [5],Potency [6]
CCCN(CCc1ccccc1)C1CCc2c(O)cccc2C1 (stereo unspecified),0.355 µM (active),inactive,inactive,inactive,–,–
CCCCCCCCCCC/C=C\C(C)(C)/C=C\CCCC(=O)O,inactive,inactive,inactive,–,inactive,inactive
CCCC(=O)NCCc1c2n(c3ccc(OC)cc13)CCCc1ccccc1-2,inactive,inactive,inactive,–,inactive,inactive
COc1cccc(OC)c1OCCNCC1CSc2ccccc2O1 (stereo unspecified),1.41 µM (active),inactive,inactive,–,inactive,0.291 µM (active)
COc1ccc2c(c1)c(CC(=O)O)c(C)n2Cc1ccc(Cl)cc1,inactive,inactive,inactive,inactive,–,–
O=c1[nH]c(=O)c2nc3ccccc3nc2[nH]1,inactive,inactive,inactive,–,inactive,inactive
CNc1cc(NS(=O)(=O)c2ccc(N)cc2)nc(NC)n1,inactive,–,inactive,inactive,inactive,inactive
NC/C=C\C(=O)O,inactive,inactive,inactive,inactive,–,inactive
COc1ccccc1N1CCN(CCCCNC(=O)c2ccc3ccccc3c2)CC1,1.12 µM (active),inactive,inactive,–,inactive,inactive
CCn1c(=O)[nH]c2cc(Cl)c(Cl)cc21,inactive,inactive,–,inactive,inactive,inactive
O=C(c1ccc2c(c1)OCCO2)N1CCCCC1,inactive,inactive,inactive,–,inactive,inactive
NCC(O)c1ccc(O)c(O)c1 (stereo unspecified),inactive,inactive,–,inactive,inactive,1.16 µM (active)
Cn1c(=O)c2c(nc(/C=C/c3cccc(Cl)c3)n2C)n(C)c1=O,11.2 µM (active),inactive,inactive,–,inactive,inactive
N#CC(=C(\N)Sc1ccccc1N)/C(C#N)=C(/N)Sc1ccccc1N,inactive,–,inactive,inactive,12.6 µM (active),–
NC1(C(=O)O)CC1,–,inactive,inactive,inactive,inactive,inactive
O=S(=O)(c1cccc2c(Cl)cccc12)N1CCCNCC1,–,inactive,inactive,inactive,inactive,inactive
C=C1C[C@@]23CC[C@H]4[C@@](C)(CCC[C@@]4(C)C(=O)OC4OC(CO)C(O)C(O)C4O)[C@@H]2CC[C@]1(OC1OC(CO)C(O)C(O)C1OC1OC(CO)C(O)C(O)C1O)C3 (stereo partly specified),–,inactive,inactive,inactive,inactive,inactive
O=C(O)C1=CCCN(CCON=C(c2ccccc2)c2ccccc2)C1,–,inactive,inactive,inactive,inactive,inactive
CC(C)[C@@H]1CC[C@@H](C)C[C@@H]1P(=O)(c1ccccc1)c1ccccc1,–,inactive,inactive,inactive,inactive,inactive
CC(=O)O[C@H]1Cc2ccccc2N(C(N)=O)c2ccccc21,–,inactive,inactive,inactive,inactive,inactive
N=S(=O)(O)Cc1noc2ccccc12,–,inactive,inactive,inactive,inactive,inactive
CN(CC[C@@H](Oc1ccc(C(F)(F)F)cc1)c1ccccc1)CC(=O)O,–,inactive,inactive,inactive,inactive,inactive

SMILES,Potency [1],Potency [2],Potency [3],Potency [4],Potency [5],Potency [6]
c1ccc(C(NCCNC(c2ccccc2)c2ccccc2)c2ccccc2)cc1,–,inactive,inactive,inactive,inactive,inactive
CC(C)(C)c1ccc(/C=C/C(=O)Nc2ccc3c(c2)OCCO3)cc1,–,inactive,inactive,inactive,inactive,inactive
Cc1cccc(C)c1OCC(N)C(C)C (stereo unspecified),–,inactive,inactive,inactive,inactive,inactive
OC1(c2ccc(Cl)cc2)CCN(Cc2c[nH]c3ccccc23)CC1,–,inactive,inactive,inactive,inactive,inactive
c1ccc2c(c1)CCC[C@H]2Nc1nc2ccccc2[nH]1,–,inactive,inactive,inactive,inactive,inactive
C=C1C[C@@]23CC[C@H]4[C@@](C)(CCC[C@@]4(C)C(=O)O)[C@@H]2CC[C@]1(O)C3,–,inactive,inactive,inactive,inactive,inactive
O=c1ccc2c(OCCCCc3ccccc3)c3ccoc3cc2o1,–,inactive,inactive,inactive,inactive,inactive
Oc1ccc(/C=C/c2ccc(/C=C/c3ccc(O)cc3)c(Br)c2)cc1,–,inactive,inactive,inactive,7.08 µM (active),inactive
CCc1ccc2c(-c3cccc(Cl)c3)nc(=O)n(CC)c2n1,–,inactive,inactive,inactive,inactive,inactive
O=C(O)CCC/C=C\C[C@@H]1[C@@H](/C=C/[C@H](O)C2Cc3ccccc3C2)[C@@H](F)C[C@@H]1O,–,inactive,inactive,inactive,inactive,inactive
S=C(S)N1CCCC1,–,23.9 µM (active),inactive,inactive,12.6 µM (active),inactive
[Li+],–,inactive,inactive,inactive,inactive,inactive
Cc1nc2n(c(=O)c1CCN1CCC(c3noc4cc(F)ccc34)CC1)CCCC2O (stereo unspecified),–,inactive,inactive,inactive,inactive,inactive
O=C1Nc2ccc(I)cc2/C1=C/c1cc(Br)c(O)c(Br)c1,–,inactive,inactive,inactive,inactive,inactive
O=C(N[C@@H](Cc1ccccc1)C(=O)CCl)OCc1ccccc1,–,inactive,inactive,inactive,inactive,inactive
CC(=O)SC1CC2=CC(=O)CC[C@]2(C)C2CC[C@@]3(C)C(CC[C@@]34CCC(=O)O4)C12 (stereo partly specified),–,inactive,inactive,inactive,inactive,inactive
COc1cc(/C=C(\C#N)C(=O)Nc2nnc(C(F)(F)F)s2)ccc1OCc1ccc(C(F)(F)F)cc1C(F)(F)F,–,inactive,inactive,inactive,inactive,inactive
CNCCc1cnc(CCC(c2ccccc2)c2ccccc2)[nH]1,–,inactive,inactive,inactive,inactive,inactive
Cc1cc(Cn2cnc3c2C[C@@H](C(=O)O)N(C(=O)C(c2ccccc2)c2ccccc2)C3)ccc1N,–,inactive,inactive,inactive,inactive,inactive
O=c1cc(-c2ccccc2F)[nH]c2cc3c(cc12)OCO3,–,inactive,inactive,inactive,inactive,inactive
CCCCOc1cc(CC2CNC(=O)N2)ccc1OC (stereo unspecified),–,inactive,inactive,inactive,inactive,inactive
CCN(c1nc(N)c(C(=O)N=C(N)N)nc1Cl)C(C)C,–,inactive,inactive,inactive,inactive,inactive

SMILES,Potency [1],Potency [2],Potency [3],Potency [4],Potency [5],Potency [6]
Nc1ncnc2c1nc(Br)n2C1OC2COP(=O)(O)O[C@@H]2C1O (stereo partly specified),–,inactive,inactive,inactive,inactive,11.6 µM (active)
OC[C@H]1O[C@H](n2cnc3c(N[C@H]4CCC[C@@H]4O)ncnc32)[C@H](O)[C@@H]1O,–,inactive,inactive,inactive,inactive,inactive
CCCCCCC(=O)OC1CC(C)(C)NC(C)(C)C1,–,inactive,inactive,inactive,inactive,inactive
NC(=O)CNCCC(c1ccccc1)c1ccccc1,–,inactive,inactive,inactive,inactive,inactive
Cn1cc(C(=O)OCC2CCN(CCNS(C)(=O)=O)CC2)c2ccccc21,–,inactive,inactive,inactive,inactive,inactive
N=C(N)c1ccccc1,–,inactive,inactive,inactive,inactive,inactive
N[C@@H](Cc1ccc(F)cc1)C(=O)O,–,inactive,inactive,inactive,inactive,inactive
O[Si](CCCN1CCCCC1)(c1ccc(F)cc1)C1CCCCC1 (stereo unspecified),–,inactive,inactive,inactive,inactive,inactive
COC(=O)[C@H](NC(=O)c1cc(-c2ccccc2)nc2ccccc12)c1ccccc1,–,inactive,–,inactive,inactive,–
COc1cc(CNC(=O)CCCCCCC(C)C)ccc1O,–,inactive,inactive,–,3.16 µM (active),inactive
C[C@]12C=CC(=O)C=C1CC[C@@H]1C2=CC[C@]2(C)[C@@H](C(=O)CN3CCN(c4cc(N5CCCC5)nc(N5CCCC5)n4)CC3)CC[C@@H]12,–,inactive,inactive,inactive,inactive,inactive
CC1CCN(CC[C@H]2CCCN2S(=O)(=O)c2cccc(O)c2)CC1,–,inactive,inactive,inactive,inactive,inactive
C[C@H](O)C(=O)C1=Nc2c(nc(N)[nH]c2=O)NC1,–,inactive,inactive,inactive,–,inactive
CC(=O)N[C@@H](Cc1c[nH]c2ccccc12)C(=O)OCc1cc(C(F)(F)F)cc(C(F)(F)F)c1,–,inactive,inactive,inactive,inactive,inactive
Cc1ccccc1/C=C/C1=NCCN1,–,inactive,inactive,–,inactive,inactive
Nc1nc2[nH]c(=O)cnc2c(=O)[nH]1,–,inactive,inactive,inactive,inactive,inactive
CN1CCc2cc(Cl)c(O)cc2[C@@H](c2ccccc2)C1,–,inactive,inactive,–,–,–
Nc1ncnc2c1c(-c1ccc(Oc3ccccc3)cc1)cn2C1CCCC1,–,inactive,inactive,inactive,–,inactive
NCCNS(=O)(=O)c1cccc2c(Cl)cccc12,–,inactive,inactive,inactive,inactive,inactive
COc1cc([C@@H]2c3cc4c(cc3[C@H](O)C3COC(=O)[C@@H]32)OCO4)cc(OC)c1OC (stereo partly specified),–,–,inactive,inactive,–,inactive
